Data: PubChem BioAssay (Tox21)
Records with an inconclusive call do not appear. Activity calls are given as the source filed them. Unless noted, calls come from the whole dose curve; as a rule, active = well fitted curve in the direction sought with a large enough effect in the repeat runs; inconclusive = weak or mixed curves; inactive = no such curve, though single readings can be large; an effect the other way counts as inactive or inconclusive.

What was measured:
[1] = qHTS assay to identify small molecule agonists of the vitamin D receptor (VDR) signaling pathway - cell viability counter screen (AID 743224); note: nearly all actives have a fitted effect of over 50% in size; note: potency is the fitted concentration of half-maximal effect
Method in brief: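 Plated VDR-bla cells (4 h, 37C) received compound, incubated 16 h, then LiveBLAzer substrate 2 h RT; CellTiter-Glo added afterwards, luminescence read at 30 min.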

[2] = qHTS assay to identify small molecule antagonists of the vitamin D receptor (VDR) signaling pathway - cell viability counter screen (AID 743225); note: nearly all actives have a fitted effect of over 50% in size
Method in brief: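 VDR-bla HEK 293T cells, 4 h pre-incubation at 37C, then compound plus 1-alpha,25-dihydroxyvitamin D3 (3 nM final) for 16 h. After the beta-lactamase FRET read, CellTiter-Glo was added to the same wells; luminescence after 30 min at room temperature.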

[3] = qHTS assay to identify small molecule agonists of the NFkB signaling pathway - cell viability counter screen (AID 1159515; calls by dose curve; note: nearly all actives have a fitted effect of over 55% in size; note: potency is the fitted concentration of half-maximal effect)
Method in brief: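 Using the same wells as the NFkB reporter read, ME-180 NFkB-bla cells given compounds for 5 hr were assessed for viability via CellTiter-Glo, with luminescence taken after a 30 min room-temperature incubation.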

[4] = qHTS assay to identify small molecule agonists of the endoplasmic reticulum stress response signaling pathway (AID 1159516; active = well fitted activation curve with a large enough effect in the signal ratio in the repeat runs, not every such curve was filed as active; the % refers to the signal ratio)
Method in brief: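 An ESRE-bla HeLa cell assay: compounds were pin-transferred from DMSO onto overnight-plated cells and left 5 hr at 37 C. Substrate was then loaded for 2 hr at room temperature before reading fluorescence at 460 nm and 530 nm.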

[5] = qHTS assay to identify small molecule antagonists of the retinoid-related orphan receptor gamma (ROR-gamma) signaling pathway - cell viability counter screen (AID 1159520); note: nearly all actives have a fitted effect of over 50% in size
Method in brief: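 Tet-on ROR gamma CHO cells were given compounds for 2 hr, then doxycycline hyclate at 1 uM final, and incubated 16 hr at 37 C. Viability was measured as ATP content by CellTiter-Glo luminescence.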

[6] = target: Nuclear receptor ROR-gamma (Homo sapiens) (UniProt P51449); assay: qHTS assay to identify small molecule antagonists of the retinoid-related orphan receptor gamma (ROR-gamma) signaling pathway (AID 1159521;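 note: CHO cells with doxycycline inducible ROR-gamma driving an RORE luciferase reporter; top concentration of the series differs between compounds; nearly all actives have a fitted effect of over 50% in size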)
Method in brief: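 Tet-on RORγ CHO cells carrying a ROR response element–luciferase reporter were pretreated with compounds for 2 h, then induced with 1 uM (final) doxycycline hyclate for 16 h at 37 C. Antagonism was read as decreased ONE-Glo luminescence.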

[7] = qHTS assay to identify small molecule agonists of the AP-1 signaling pathway - cell viability counter screen (AID 1159525; calls by dose curve; note: nearly all actives have a fitted effect of over 55% in size)
Method in brief: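 AP-1-bla ME-180 cells in Opti-MEM with 0.5% dialyzed FBS, compound exposure 5 h at 37 C in 15-point titration. Viability read in the same wells as ATP content by CellTiter-Glo luminescence, normalised to tetra-n-octylammonium bromide and DMSO controls.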

[8] = qHTS assay to identify small molecule agonists of the AP-1 signaling pathway (AID 1159526; calls by dose curve)
[9] = target: Retinoic acid receptor RXR-alpha (Homo sapiens) (UniProt P19793); assay: qHTS assay to identify small molecule agonists of the RXR signaling pathway (AID 1159527; calls by dose curve; note: nearly all actives have a fitted effect of over 35% in size)
Sequence of Retinoic acid receptor RXR-alpha (Homo sapiens) (P19793 whole entry, looked up): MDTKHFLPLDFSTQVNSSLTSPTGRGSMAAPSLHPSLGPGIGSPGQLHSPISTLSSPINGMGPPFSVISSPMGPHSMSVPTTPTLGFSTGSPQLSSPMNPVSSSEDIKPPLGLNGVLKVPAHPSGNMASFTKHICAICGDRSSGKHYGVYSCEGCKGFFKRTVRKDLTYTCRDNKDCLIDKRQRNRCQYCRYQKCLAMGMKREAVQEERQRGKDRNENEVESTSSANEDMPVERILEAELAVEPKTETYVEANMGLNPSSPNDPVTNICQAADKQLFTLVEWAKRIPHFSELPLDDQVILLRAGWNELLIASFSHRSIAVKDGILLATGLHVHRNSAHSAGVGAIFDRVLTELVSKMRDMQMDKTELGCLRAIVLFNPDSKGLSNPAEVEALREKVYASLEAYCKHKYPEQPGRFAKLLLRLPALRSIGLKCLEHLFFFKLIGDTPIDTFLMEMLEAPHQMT
Method in brief: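 GeneBLAzer RXR-alpha-UAS-bla HEK 293T cells in medium with 2% charcoal-stripped FBS, pre-incubated 5 hr at 37 C, then exposed to compounds 16 hr. Beta-lactamase reporter read by FRET substrate, 2 hr room temperature, 460/530 nm emission.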

[10] = qHTS assay to identify small molecule agonists of the RXR signaling pathway - cell viability counter screen (AID 1159529); note: nearly all actives have a fitted effect of over 50% in size; note: potency is the fitted concentration of half-maximal effect
Method in brief: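 RXR-alpha-UAS-bla HEK 293T cells in medium with 2% charcoal-stripped FBS were preincubated 5 hr, then exposed to compounds for 16 hr at 37 C. Viability was read as CellTiter-Glo luminescence after 30 min at room temperature.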

[11] = qHTS assay to identify small molecule antagonists of the retinoid acid receptor (RAR) signaling pathway - cell viability counter screen (AID 1159551); note: nearly all actives have a fitted effect of over 35% in size
Method in brief: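 Retinol-stimulated (1 uM final) C3RL4 cells, compound 6 h, 37 C; readout CellTiter-Glo luminescence (ATP) after 30 min RT incubation.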

[12] = qHTS assay to identify small molecule antagonists of the retinoic acid receptor (RAR) signaling pathway (AID 1159552; note: nearly all actives have a fitted effect of over 50% in size)
Method in brief: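 RARE-luc C3RL4 cells; cpds + 1 uM (final) retinol, 6 hr, 37 C/5% CO2; luciferase reagent, 30 min RT, luminescence readout. Inhibitors of retinol-driven signal scored.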

[13] = qHTS assay to identify small molecule agonists of the retinoic acid receptor (RAR) signaling pathway (AID 1159553); details: C3RL4 RARE luciferase reporter, agonist, 6 h; activation: at 73.3 µM (top of the series) unless noted
Method in brief: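 Reporter readout comes from luciferase under RARE control in C3RL4 cells; compound exposure lasts 6 hr at 37 C in 5% CO2, and luminescence is recorded following a 30 min room-temperature incubation with reagent.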

[14] = qHTS assay to identify small molecule antagonists of the estrogen related receptor (ERR) signaling pathway - cell viability counter screen (AID 1224818);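 note: viability measured after 17.5 h of compound exposure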
Method in brief: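 After a 6 h pre-incubation, ERR cells were dosed by pin tool with compounds, positive/negative controls or DMSO alone. Following 17.5 h at 37 C and 30 min with CellTiter-Fluor, fluorescence was recorded.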

[15] = qHTS assay to identify small molecule antagonists of the estrogen related receptor (ERR) signaling pathway (AID 1224819)
Method in brief: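 Luminescence readout (One-Glo, 30 min, RT) of ERR cell line after 18 h compound exposure at 37 C; cells seeded 2,000/well, pre-incubated 6 h, compounds pinned from DMSO stocks.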

[16] = qHTS assay to identify small molecule agonists of the estrogen related receptor (ERR) signaling pathway (AID 1224820)
Method in brief: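 ERR reporter cell line (from NTP), 2,000 cells/well, incubated 6 h before compound addition, then 18 h at 37 C. Luminescence measured 30 min after One-Glo reagent at room temperature.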

[17] = tested on: estrogen-related receptor alpha (ERRalpha) with PGC-1alpha coactivator, human; assay: qHTS assay to identify small molecule antagonists of the estrogen related receptor signaling pathway with the pleiotropic PPARgamma coactivator (PGC) (AID 1224821; calls by dose curve)
Method in brief: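 PGC/ERR reporter cell line, plated 6 h before compound addition, then exposed 18 h at 37 °C. Luciferase activity read by luminescence 30 min after One-Glo addition; decrease indicates antagonism.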

[18] = qHTS assay to identify small molecule antagonists of the estrogen related receptor signaling pathway with the pleiotropic PPARgamma coactivator (PGC) cell viability counter screen (AID 1224822;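 note: viability read after 17.5 h compound exposure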)
Method in brief: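 PGC/ERR cells were plated at 2,000 per well and allowed 6 h to settle before compound addition. Following 17.5 h at 37 C, CellTiter-Fluor reagent was added and fluorescence was read 30 min later.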

[19] = qHTS assay to identify small molecule agonists of the estrogen related receptor signaling pathway with the pleiotropic PPARgamma coactivator (PGC) (AID 1224823)
Method in brief: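 PGC/ERR reporter cells seeded 6 h, then exposed to compounds (23 nL in DMSO) for 18 h at 37 C. One-Glo luciferase luminescence read after 30 min at room temperature.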

Measured: Potency

CCCCCCCC
not listed: [13] | [14] | [15] | [16] | [17] | [18] | [19]
inactive: all other assays above

CCC(CC)(CC(=O)Nc1cccc(/C=C/c2nc(C3CCC3)cs2)c1)C(=O)O
not listed: [9] | [13] | [14] | [15] | [16] | [17] | [18] | [19]
inactive: all other assays above

Cc1c(C)c([N+](=O)[O-])c(C(C)(C)C)c([N+](=O)[O-])c1C
inactive: [3] | [4] | [5] | [6] | [7] | [8] | [11] | [12] | [13]
active: [10] 43.6 µM

CN1CCN2c3ccccc3Cc3ccccc3C2C1 (configuration not stated)
not listed: [8]
inactive: all other assays above

CCCCCCCCCCOC(=O)c1ccccc1C(=O)OCCCCCCCC
not listed: [12] | [13] | [14] | [15] | [16] | [17] | [18] | [19]
inactive: all other assays above

CCCC(=O)OCCc1ccccc1
not listed: [6] | [14] | [15] | [16] | [17] | [18] | [19]
inactive: all other assays above

CC(=O)c1ccc(C(C)=O)cc1
not listed: [1] | [14] | [15] | [16] | [17] | [18] | [19]
inactive: all other assays above

COc1cccc(OC)c1C(=O)O
not listed: [12] | [13] | [14] | [15] | [16] | [17] | [18] | [19]
inactive: all other assays above

CCc1ccc(Br)cc1
not listed: [14] | [15] | [16] | [17] | [18] | [19]
inactive: all other assays above

Cc1ccc(N/N=c2\c(=O)cc/c(=N\Nc3ccc(S(=O)(=O)O)cc3)c2=O)c(C)c1
not listed: [14] | [15] | [16] | [17] | [18] | [19]
inactive: all other assays above

OC1CCCc2ccccc21 (configuration not stated)
not listed: [12] | [13] | [14] | [15] | [16] | [17] | [18] | [19]
inactive: all other assays above

C=CCn1c(=O)n(CC=C)c(=O)n(CC=C)c1=O
not listed: [9] | [14] | [15] | [16] | [17] | [18] | [19]
inactive: all other assays above

CC(N=C(NC#N)Nc1ccncc1)C(C)(C)C (configuration not stated)
not listed: [12] | [17] | [19]
inactive: all other assays above

CC(C)(C)C1CCC(=O)CC1
inactive: [2] | [4] | [5] | [6] | [7] | [10] | [11] | [12]
active: [1] 49 µM | [3] 54.9 µM

Cc1c(F)c(N2CCNC(C)C2)cc2c1c(=O)c(C(=O)O)cn2C1CC1 (configuration not stated)
not listed: [1] | [9] | [14] | [15] | [16] | [17] | [18] | [19]
inactive: all other assays above

c1ccsc1
inactive: [1] | [2] | [3] | [4] | [5] | [6] | [7] | [8] | [10] | [11]

CCCCCc1ccc(Cl)cc1
not listed: [6] | [14] | [15] | [16] | [17] | [18] | [19]
inactive: all other assays above

FC(F)(F)c1cccc(Cl)c1
not listed: [6] | [14] | [15] | [16] | [17] | [18] | [19]
inactive: all other assays above
